For assay [1], the target named is Cytochrome P450 1A2 (Homo sapiens) (UniProt P05177). Put plainly: p450-cyp1a2 (AID 410; calls by dose curve; note: potency is the fitted concentration of half-maximal effect;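 for activity change, negative = inhibition: -100% = full effect of reference inhibitor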). In a few lines: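 Inhibition was calculated relative to 57 uM furafylline (full inhibition). The reaction used human CYP1A2 at 20nM with Luciferin-ME at its Km, 100uM, driven by an NADPH-regenerating system for 60 min at room temperature.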
The target of assay [2] is Glucocorticoid receptor (Homo sapiens) (UniProt P04150). Description: GR-GFP Redistribution (AID 450;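 active = compounds whose dose series gives a full or clear partial fitted curve of increased nuclear translocation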; note: potency is the fitted concentration of half-maximal effect). Particulars: U2OS GR-GFP nuclear translocation, laser cytometry, 2 h.
For assay [3] the target is unchanged. Description: GR-EFC Redistribution (AID 451; calls by dose curve; note: potency is the fitted concentration of half-maximal effect). Particulars: CHO-K1 GR-EFC translocation, beta-gal luminescence, 2 h. In a few lines: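 CHO-K1 cells stably expressing nuclear-localized β-gal enzyme acceptor and GR fused C-terminally to the enzyme donor fragment; ligand-driven nuclear translocation restores β-gal by complementation. Compounds titrated up to 46 uM final, 2 h at 37 °C; luminescence read.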

The target of assay [4] is Mitogen-activated protein kinase 10 (Mus musculus) (UniProt Q61831). Description: JNK3 AlphaScreen Assay (AID 530; active = well fitted curve in either direction with a large enough effect, not every such curve was filed as active;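 note: kinase came from lysate of stimulated human HepG2 cells; signal reports phosphorylation of biotinylated GST-cJun 1-79 at Ser73 with 10 µM ATP; % is set by controls: 0 for no effect and ±100 for the full control effect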). In a few lines:
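JNK3 came from HepG2 lysates pre-activated with IL-1beta and TNF-alpha and phosphorylated biotinylated GST-cJun (1-79) at 10 uM ATP, pH 7.6, room temperature. Compounds were titrated. AlphaScreen signal used anti-phospho-cJun (Ser73) antibody.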
(In general: In Alpha technology, singlet oxygen from a donor bead excites a nearby acceptor bead.)

Assay [5] in a line: Cell Viability - BJ (AID 421; calls by dose curve;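 note: potency is the fitted concentration of half-maximal effect; cells exposed to compound for 40 hours at 37 °C before readout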). Particulars: BJ fibroblast viability, qHTS. The essentials:
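Cytotoxicity as drop in intracellular ATP (CellTiter-Glo, 20 min RT) after 40 hr compound exposure of BJ fibroblasts at 37 °C. Titrations scaled between DMSO and 100 uM tamoxifen, Hill-fitted for AC50.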
A general note: qHTS replaces the single test concentration by a dilution series.

Assay [6] is described as follows: Cell Viability - Jurkat (AID 426;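 active = dose-dependent loss of cell ATP signal giving a full or clear fitted curve, ranked by lower potency value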;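 note: potency is the fitted concentration of half-maximal effect; cells exposed to compound for 40 hours at 37 °C before ATP read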). Particulars: qHTS. The essentials: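 Seed 5000 Jurkat E6-1 cells/well; add compound; incubate 40 hr at 37 °C; add CellTiter-Glo; wait 20 min at room temperature; read luminescence. Fit concentration-response with Hill equation for AC50.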
Assay [7] can be described thus: Cell Viability - Hek293 (AID 427;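 active = compounds whose dose-response curve shows a full or clear partial loss of cell viability, called from curve shape rather than a numeric limit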;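 note: potency is the fitted concentration of half-maximal effect; cells exposed to compound for 40 hours at 37 °C before reading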). The conditions noted are these: qHTS. In a few lines:
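Luminescent ATP content (CellTiter-Glo, 20 min at room temperature) was measured after a 40 hr, 37 °C compound exposure of HEK293 cells. AC50 values came from Hill-equation fits of qHTS concentration-response data normalized to DMSO and 100 uM tamoxifen.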

The nature of assay [8]: Cell Viability - HepG2 (AID 433; calls by dose curve;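 note: potency is the fitted concentration of half-maximal effect; cells exposed to compound for 40 hours; potency for ATP loss meaning cytotoxicity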). Particulars: qHTS. The essentials: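 ATP luminescence (CellTiter-Glo) after 40 h compound exposure, 37 °C, HepG2, 1500 cells/well, complete medium. Normalized: DMSO = basal, 100 uM tamoxifen = 100% inhibition. AC50 via standard Hill equation.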
The nature of assay [9]: Cell Viability - MRC5 (AID 434; calls by dose curve;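 note: potency is the fitted concentration of half-maximal effect; cells exposed to compound for 40 hours at 37 °C; potency reflects cytotoxicity seen as loss of intracellular ATP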). Particulars: MRC5 lung fibroblast viability, qHTS. The essentials:
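MRC5 normal human lung fibroblasts (1500/well) were treated with compounds for 40 hr at 37 °C in complete medium, and viable cells were measured as intracellular ATP by CellTiter-Glo luminescence. AC50 came from Hill fits, normalized to DMSO and 100 uM tamoxifen.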

Assay [10] is described as follows: Cell Viability - SK-N-SH (AID 435; calls by dose curve; note: potency is the fitted concentration of half-maximal effect). The conditions noted are these: SK-N-SH neuroblastoma cell viability qHTS. The essentials:
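CellTiter-Glo ATP luminescence, 20 min RT read; cells pre-plated 5 hr, compound 40 hr at 37 °C, 1500 cells/well, complete medium. Normalized DMSO = 0, 100 uM tamoxifen = 100% inhibition; Hill-fit AC50.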

Assay [11] in a line: Cell Viability - NIH 3T3 (AID 541).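 For activity change, negative = cytotoxicity: plate controls were DMSO alone for no effect and tamoxifen positive control for full effect.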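 Note: cells exposed to compound for 40 hours; nearly all actives have a fitted effect of over 25% in size.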 Note: potency is the fitted concentration of half-maximal effect. Particulars: NIH 3T3 cell viability, qHTS; activity change, negative = cytotoxicity: at 92.2 µM (top of the series). In a few lines: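 AC50 values reflect concentration-dependent loss of intracellular ATP in NIH 3T3 cells after 40 hr treatment in complete culture medium, quantified by luciferase-based luminescence.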
The nature of assay [12]: Cell Viability - HUV-EC-C (AID 542). For activity change, negative = cytotoxicity: % is set by controls: 0 for no effect and ±100 for the full control effect.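 Note: cells exposed to compound for 40 hours; nearly all actives have a fitted effect of over 35% in size.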 Note: potency is the fitted concentration of half-maximal effect. In a few lines: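 Decrease in cellular ATP, quantified by luciferase luminescence, reflects toxicity in normal human vascular endothelial HUV-EC-C cells given compound for 40 hr in complete culture medium. Values are AC50s from concentration-response curves.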
Assay [13] can be described thus: Cell Viability - H-4-II-E (AID 543).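 Note: cells exposed to compound for 40 hours; nearly all actives have a fitted effect of over 35% in size.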 Note: potency is the fitted concentration of half-maximal effect. In a few lines: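 Here, cytotoxicity is measured in the rat hepatoma line H-4-II-E as loss of intracellular ATP after 40 hr compound treatment, detected by luciferase luminescence.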
The nature of assay [14]: Cell Viability - SH-SY5Y (AID 544).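 Note: cells exposed to compound for 40 hours; nearly all actives have a fitted effect of over 55% in size.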 Note: potency is the fitted concentration of half-maximal effect. The essentials: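 Cytotoxicity is scored as a concentration-dependent fall in intracellular ATP in human SH-SY5Y cells treated 40 hr in complete culture medium. Potency is expressed as AC50 from a Hill equation fit.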
The nature of assay [15]: Cell Viability - Renal Proximal Tubule (AID 545).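 For activity change, negative = cytotoxicity: 0% = DMSO only and -100% = 100 µM tamoxifen.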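 Note: cells exposed to compound for 40 hours; nearly all actives have a fitted effect of over 40% in size.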 Note: potency is the fitted concentration of half-maximal effect. The conditions noted are these: renal proximal tubule cells viability; activity change, negative = cytotoxicity: at 91.7 µM (top of the series). The essentials:
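Rat kidney proximal tubule cells, freshly isolated; 1000 cells/well, 5 hr settle, compound 40 hr 37 °C. CellTiter-Glo 20 min RT, luminescence read. AC50 by standard Hill fit.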

Assay [16] can be described thus: Cell Viability - Mesenchymal (AID 546).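 For activity change, negative = cytotoxicity: 0% = DMSO only and -100% = 100 µM tamoxifen.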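 Note: cells exposed to compound for 40 hours before reading.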 Note: potency is the fitted concentration of half-maximal effect. The essentials:
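Normal human renal glomerulus-derived kidney mesenchymal cells, 1000 per well in complete medium, were treated with compounds for 40 hr at 37 °C. Viability was read as intracellular ATP by CellTiter-Glo luminescence; AC50 values came from Hill-equation fits of qHTS concentration-response data.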

Assay [17] in a line: NFAT Signaling Pathway (AID 444; active = well fitted curve in either direction with a large enough effect, not every such curve was filed as active;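 note: carbachol stimulus at about its EC50 of 1 µM final; % is set by controls: 0 for no effect and ±100 for the full control effect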). Particulars: Jurkat NFAT-bla M1, carbachol, beta-lactamase ratio, 5 h; at 38 µM (top of the series) unless noted. In a few lines:
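Jurkat cells carrying an NFAT-driven β-lactamase reporter and co-transfected muscarinic M1 receptor were treated with compound plus carbachol (1 uM final, an EC50 level) for 5 h at 37 °C. CCF4 loading followed for 1 h at RT; 460/530 nm ratio gave %activity.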

“And” between values parts separate entries of the source, which are not always exact repeats. Equal values may be shown once. A number with no mark means an inactive call. Records with an inconclusive call do not appear. The source made the active and inactive calls. Unless noted, calls come from the whole dose curve; as a rule, active = well fitted curve in the direction sought with a large enough effect; inconclusive = small, poorly fitted or top-dose-only effect, or another doubt; inactive = no such curve, though single readings can be large; an effect the other way counts as inactive or inconclusive.

Sequence of Glucocorticoid receptor (Homo sapiens) (P04150 whole entry, looked up, the tested form may be a part): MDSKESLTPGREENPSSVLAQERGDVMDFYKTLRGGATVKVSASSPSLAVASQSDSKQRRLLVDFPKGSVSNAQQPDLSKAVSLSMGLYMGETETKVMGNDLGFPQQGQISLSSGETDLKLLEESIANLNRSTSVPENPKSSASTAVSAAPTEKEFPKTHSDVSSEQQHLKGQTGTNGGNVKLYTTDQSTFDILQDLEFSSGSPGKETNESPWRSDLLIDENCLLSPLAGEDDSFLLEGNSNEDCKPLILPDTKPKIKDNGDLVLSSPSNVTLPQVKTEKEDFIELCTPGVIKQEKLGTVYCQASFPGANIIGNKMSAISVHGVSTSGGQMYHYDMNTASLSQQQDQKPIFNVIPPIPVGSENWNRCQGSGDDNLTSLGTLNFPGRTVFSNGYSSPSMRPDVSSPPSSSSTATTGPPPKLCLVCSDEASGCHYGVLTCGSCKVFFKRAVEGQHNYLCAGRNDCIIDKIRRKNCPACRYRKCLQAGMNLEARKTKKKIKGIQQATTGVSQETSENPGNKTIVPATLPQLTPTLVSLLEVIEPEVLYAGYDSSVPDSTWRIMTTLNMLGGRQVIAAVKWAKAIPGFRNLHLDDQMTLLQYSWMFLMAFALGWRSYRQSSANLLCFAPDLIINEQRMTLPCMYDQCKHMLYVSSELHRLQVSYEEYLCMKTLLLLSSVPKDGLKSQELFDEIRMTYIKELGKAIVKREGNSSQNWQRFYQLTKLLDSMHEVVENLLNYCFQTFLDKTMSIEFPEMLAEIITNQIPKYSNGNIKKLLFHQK
Sequence of Cytochrome P450 1A2 (Homo sapiens) (P05177 whole entry, looked up): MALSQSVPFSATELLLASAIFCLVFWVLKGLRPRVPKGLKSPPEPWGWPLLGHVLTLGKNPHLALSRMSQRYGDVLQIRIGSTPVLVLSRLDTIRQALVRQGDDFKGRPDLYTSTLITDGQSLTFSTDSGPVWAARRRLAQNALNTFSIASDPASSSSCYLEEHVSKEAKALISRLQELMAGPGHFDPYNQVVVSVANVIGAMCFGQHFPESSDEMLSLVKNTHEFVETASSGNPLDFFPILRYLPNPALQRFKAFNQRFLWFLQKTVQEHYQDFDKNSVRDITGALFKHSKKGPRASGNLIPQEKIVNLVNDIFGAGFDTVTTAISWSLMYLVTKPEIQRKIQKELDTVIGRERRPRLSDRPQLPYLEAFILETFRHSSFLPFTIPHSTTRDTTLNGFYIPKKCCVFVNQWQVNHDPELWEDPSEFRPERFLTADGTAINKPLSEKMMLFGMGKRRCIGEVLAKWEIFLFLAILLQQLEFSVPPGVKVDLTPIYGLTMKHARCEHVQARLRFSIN

In the case of `O=c1ccc2[nH]cc(C3=CCNCC3)c2[nH]1`, the Potency result in assay [1] was “inactive”. The Potency in [2] and in assay [3] was over 46 µM in each case. Moreover, the call in [4] was inactive.

On to `O=C1C2CC=CCC2C(=O)N1SC(Cl)(Cl)Cl` (stereo not given), for which the Potency is 54.5 µM (active) and 21.4 µM (active) in assay [5]; 4.24 µM (active) and 4.76 µM (active) in assay [6]; 26.5 µM (active) and 26.9 µM (active) in [7]; 40.6 µM (active) and 37.9 µM (active) in assay [8]; 24.9 µM (active) and 14.7 µM (active) in [9]; 27.7 µM (active) and 13.2 µM (active) in assay [10]. The Potency is 5.01 µM (active) and 2 µM (active) in assay [11]; 50.1 µM (active) and 25.1 µM (active) in [12]; 7.94 µM (active) and 6.31 µM (active) in assay [13]; 2 µM (active) and 1 µM (active) in [14]; 3.98 µM (active) and 3.16 µM (active) in assay [15]; 25.1 µM (active) and 20 µM (active) in assay [16]. Besides, the compound was classed as inactive in assay [4].

For the compound `C=CCN=C=S`, the Potency in assay [5], in [6], in assay [7], in assay [8], in assay [9] and in [10] was over 92 µM in each case. Moreover, in assay [4], the result was inactive. For the same compound, the Potency result in [11], in [12], in [13], in [14], in assay [15] and in assay [16] was “inactive” each time.

`C[C@H]1CCC[C@H](O)CCCCCc2cc(O)cc(O)c2C(=O)O1`: the Potency in [5], in assay [6], in [8] and in [9] was over 92 µM in each case. For the same compound, in assay [4], the outcome was inactive. Also, in assay [11], the activity change, negative = cytotoxicity is -108% (active). For the same compound, the Potency result in assay [12], in assay [13], in [15] and in assay [16] was “inactive” each time.

Regarding `CCCn1c(=O)c2[nH]c(C3CCCC3)nc2n(CCCOC(=O)c2ccc(S(=O)(=O)F)cc2)c1=O`, the Potency result in [1] was “inactive”. Besides, in assay [17], the activity change, negative = inhibition was -34.5%. In addition, the Potency in assay [2] was over 46 µM.

With `c1ccc2c(c1)[I+]c1ccccc1-2`, the Potency in assay [1] is 126 nM (active) and 20 nM (active); in assay [2] it was over 46 µM. The activity change, negative = inhibition in assay [17] is -17.4%. The outcome in [4] was inactive.

In the case of `CCN(CCCl)Cc1ccccc1Br`, the Potency in assay [1] was 15.8 µM (active); in assay [2], over 46 µM; in assay [3], over 46 µM. In addition, in assay [17], the activity change, negative = inhibition is -24.5%. For the same compound, the result in [4] was inactive.

In the case of `COc1ccc2c(c1OC)C(=O)OC2C1c2cc3c(cc2CCN1C)OCO3` (stereo not given), the Potency in assay [5], in assay [6], in assay [7], in [8], in [9] and in [10] was over 92 µM throughout. The compound was classed as inactive in assay [4]. The Potency entry in [11], in assay [12], in [13], in [14], in assay [15] and in assay [16] was “inactive” in each case.

The values above are taken from PubChem BioAssay (NCATS).
